Assay results from PubChem BioAssay (Tox21).
Inconclusive results are not listed. Activity calls are given as the source filed them. Unless noted, calls follow the shape of the full dose curve.

Legend:
[1] = biological target: Gonadotropin-releasing hormone receptor (Homo sapiens) (UniProt P30968); assay: Human gonadotropin-releasing hormone receptor (GnRHR) small molecule agonists, calcium flux assay in GnRHR-HEK293 cells (AID 1920063); also: nearly all actives have a fitted effect of over 35% in size
Chain of Gonadotropin-releasing hormone receptor (Homo sapiens) (P30968 whole entry, looked up): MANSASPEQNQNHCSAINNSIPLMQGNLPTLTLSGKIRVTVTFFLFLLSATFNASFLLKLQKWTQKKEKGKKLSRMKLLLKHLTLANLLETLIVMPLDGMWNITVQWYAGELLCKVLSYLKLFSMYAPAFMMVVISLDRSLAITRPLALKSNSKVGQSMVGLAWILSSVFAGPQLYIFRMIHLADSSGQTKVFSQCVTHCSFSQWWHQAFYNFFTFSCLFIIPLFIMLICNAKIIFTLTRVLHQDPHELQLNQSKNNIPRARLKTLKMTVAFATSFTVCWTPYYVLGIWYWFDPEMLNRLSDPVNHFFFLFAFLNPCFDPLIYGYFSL
Method in brief: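 Stable human GnRHR HEK293 line. 18 h plating, then calcium dye for 1 h at 37 C. Agonist-mode compound addition from DMSO stocks; fluorescence monitored 3 min.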

[2] = biological target: KiSS-1 receptor (Homo sapiens) (UniProt Q969F8); assay: Human kisspeptin (KISS1R) small molecule agonists, calcium flux assay in KISS1R-HEK293 cells (AID 1920064; active = well fitted activation curve with a large enough effect in the repeat runs)
Chain of KiSS-1 receptor (Homo sapiens) (Q969F8 whole entry, looked up): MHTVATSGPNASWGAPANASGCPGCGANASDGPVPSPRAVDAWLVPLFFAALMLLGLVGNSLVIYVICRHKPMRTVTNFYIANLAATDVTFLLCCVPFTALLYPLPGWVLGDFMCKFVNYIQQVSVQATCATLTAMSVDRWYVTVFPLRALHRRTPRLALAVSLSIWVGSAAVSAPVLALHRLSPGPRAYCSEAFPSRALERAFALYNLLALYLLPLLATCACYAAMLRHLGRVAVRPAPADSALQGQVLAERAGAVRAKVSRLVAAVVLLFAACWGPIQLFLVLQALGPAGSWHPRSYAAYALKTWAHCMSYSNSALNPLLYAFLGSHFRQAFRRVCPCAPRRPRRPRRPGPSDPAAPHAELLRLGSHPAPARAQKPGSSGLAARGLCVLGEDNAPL
Method in brief: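 After overnight (18 h) culture at 37 C/5% CO2, human KISS1R-HEK293 cells received calcium dye for 1 h, then test compound; emission at 540 nm (excitation 480 nm) was tracked for 3 min.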

[3] = G protein-coupled receptor (GPCR) small molecule agonists, calcium flux assay: HEK293 wild type cell line counter screen (AID 1920065)
Method in brief: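 Following 18 h incubation at 37 C/5% CO2, plates got calcium dye for 1 h; compounds, ATP or DMSO were then pinned in and fluorescence followed kinetically (480/540 nm).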

[4] = p53 small molecule agonists, cell-based qHTS assay with human liver microsomes (AID 1963577)
Method in brief: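 Compounds act here after metabolic activation: human liver microsomes and NADPH, both at 0.5 mg/mL final, were co-added to p53RE-bla cells. Incubation ran 16 h at 37 C, followed by LiveBLAzer detection.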

[5] = p53 small molecule agonists, cell-based qHTS assay with rat liver microsomes (AID 1963578)
Method in brief: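 Read-out is beta-lactamase reporter fluorescence (LiveBLAzer, 2 h, room temperature, dark) in p53RE-bla cells treated 16 h at 37 C with compound, rat liver microsomes and NADPH, both 0.5 mg/mL final.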

[6] = p53 small molecule agonists, cell-based qHTS assay with human liver microsomes: qHTS cell viability counter screen (AID 1963579); also: nearly all actives have a fitted effect of over 45% in size
Method in brief: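 Cells carrying the p53 response-element beta-lactamase reporter are treated for 16 h at 37 C with test compounds in the presence of human liver microsomes and NADPH (both 0.5 mg/mL final); ATP-based CellTiter-Glo luminescence then reports viability.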

[7] = p53 small molecule agonists, cell-based qHTS assay with rat liver microsomes: qHTS cell viability counter screen (AID 1963580); also: nearly all actives have a fitted effect of over 45% in size
Method in brief: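 Cytotoxicity counter screen: intracellular ATP measured by CellTiter-Glo luminescence in the same wells as the beta-lactamase reporter read, on HCT-116 p53RE-bla cells exposed 16 h at 37 C to compounds with rat liver microsomes and NADPH, each 0.5 mg/mL final.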

[8] = p53 small molecule agonists, cell-based qHTS assay: qHTS cell viability counter screen (AID 1963581); also: nearly all actives have a fitted effect of over 45% in size
Method in brief: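 qHTS counter screen: 16 h compound exposure at 37 C of p53RE-bla HCT-116 cells (4,000 per well, seeded 5 h prior), cell viability by ATP luminescence.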

[9] = p53 small molecule agonists, cell-based qHTS assay (AID 1963582; active = well fitted activation curve with a large enough effect in the signal ratio in the repeat runs, not every such curve was filed as active; the % refers to the signal ratio)
Method in brief: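 Measured: fluorescence from cleaved LiveBLAzer substrate. System: p53RE-bla cells, 16 h compound treatment at 37 C, 2 h substrate step at room temperature.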

[10] = biological target: 5-hydroxytryptamine receptor 2A (Homo sapiens) (UniProt P28223); assay: 5-hydroxytryptamine receptor 2A (HTR2A) small molecule antagonists, cell-based qHTS assay (AID 1963586); also: nearly all actives have a fitted effect of over 45% in size
Chain of 5-hydroxytryptamine receptor 2A (Homo sapiens) (P28223 whole entry, looked up): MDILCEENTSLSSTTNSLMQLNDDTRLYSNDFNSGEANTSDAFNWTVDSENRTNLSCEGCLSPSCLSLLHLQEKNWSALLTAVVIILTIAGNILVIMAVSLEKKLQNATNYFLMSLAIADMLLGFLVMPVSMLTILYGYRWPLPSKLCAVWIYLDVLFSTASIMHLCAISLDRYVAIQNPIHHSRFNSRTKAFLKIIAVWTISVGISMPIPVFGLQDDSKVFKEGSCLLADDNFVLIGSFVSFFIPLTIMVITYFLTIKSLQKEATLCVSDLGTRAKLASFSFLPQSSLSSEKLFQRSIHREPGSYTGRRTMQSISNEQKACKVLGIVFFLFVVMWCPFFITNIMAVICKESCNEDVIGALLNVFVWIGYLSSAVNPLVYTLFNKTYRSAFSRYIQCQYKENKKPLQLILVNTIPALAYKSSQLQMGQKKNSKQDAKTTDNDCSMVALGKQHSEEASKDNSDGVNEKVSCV
Method in brief: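 CHO cells stably expressing human HTR2A were plated for 18 h at 37 C, then loaded with calcium dye for 1 h. Compounds were preincubated 5 min at room temperature before DOI (4 nM solution) was added. Kinetic fluorescence was read for 3 min.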

[11] = biological target: 5-hydroxytryptamine receptor 2A (Homo sapiens) (UniProt P28223); assay: 5-hydroxytryptamine receptor 2A (HTR2A) small molecule agonists, cell-based qHTS assay (AID 1963587); also: nearly all actives have a fitted effect of over 30% in size
Method in brief: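 CHO cells stably expressing human HTR2A, plated 18 h, loaded with calcium dye 1 h at 37 C. Agonist mode: compounds added and intracellular calcium fluorescence recorded kinetically for 2 min at 1 sec intervals.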

[12] = biological target: Muscarinic acetylcholine receptor M1 (Homo sapiens) (UniProt P11229); assay: Cholinergic receptor muscarinic 1 (CHRM1) small molecule antagonists, cell-based qHTS assay (AID 1963588); also: nearly all actives have a fitted effect of over 40% in size
Chain of Muscarinic acetylcholine receptor M1 (Homo sapiens) (P11229 whole entry, looked up): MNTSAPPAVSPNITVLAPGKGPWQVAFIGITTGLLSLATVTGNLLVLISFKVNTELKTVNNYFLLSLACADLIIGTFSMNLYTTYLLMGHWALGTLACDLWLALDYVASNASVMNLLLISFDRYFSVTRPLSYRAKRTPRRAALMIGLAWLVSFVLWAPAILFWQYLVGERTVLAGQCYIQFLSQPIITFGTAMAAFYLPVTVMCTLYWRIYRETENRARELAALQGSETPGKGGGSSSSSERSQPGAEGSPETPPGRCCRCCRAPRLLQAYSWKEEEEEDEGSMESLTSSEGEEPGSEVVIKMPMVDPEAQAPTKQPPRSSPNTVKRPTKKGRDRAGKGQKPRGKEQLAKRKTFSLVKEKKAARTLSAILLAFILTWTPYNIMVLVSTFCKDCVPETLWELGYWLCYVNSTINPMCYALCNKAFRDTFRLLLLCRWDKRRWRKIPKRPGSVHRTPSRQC
Method in brief: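 Compounds were tested at 15 concentrations in three independent runs. Dye-loaded CHRM1-CHO cells were exposed 5 min at room temperature before stimulation by acetylcholine added at 50nM. Intracellular calcium was read kinetically on FDSS for 3 min.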

[13] = biological target: Muscarinic acetylcholine receptor M1 (Homo sapiens) (UniProt P11229); assay: Cholinergic receptor muscarinic 1 (CHRM1) small molecule agonists, cell-based qHTS assay (AID 1963589); also: nearly all actives have a fitted effect of over 35% in size
Method in brief: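 Kinetic fluorescence (1 s intervals) of calcium-sensitive dye in human M1 CHO cells after compound addition; cells pre-incubated 18 h at 37 C/5% CO2 and dye-loaded 1 h.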

[14] = cAMP Responsive Elements (CRE) small molecule agonists, cell-based qHTS assay (AID 1963590)
Method in brief: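 Test agents in DMSO were incubated 3 h at 37 C/5% CO2 with CRE-bla HEK 293T cells seeded 18 h earlier; LiveBLAzer B/G FRET substrate was added and read after 2 h at room temperature.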

[15] = cAMP Responsive Elements (CRE) small molecule antagonists, cell-based qHTS assay (AID 1963591; active = well fitted inhibition curve with a large enough effect in the signal ratio in the repeat runs, not every such curve was filed as active; the % refers to the signal ratio)
Method in brief: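 Reporter line CRE-bla HEK 293T in dialyzed-FBS DMEM; cells preincubated 18 h, treated 3 h with compound plus NKH477 (0.25 uM final); LiveBLAzer FRET, 2 h RT.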

[16] = biological target: Beta-2 adrenergic receptor (Homo sapiens) (UniProt P07550); assay: Adrenergic beta2 receptor (ADRB2) small molecule antagonists, cell-based qHTS assay (AID 1963592); also: series mostly up to about 92 µM; nearly all actives have a fitted effect of over 50% in size
Chain of Beta-2 adrenergic receptor (Homo sapiens) (P07550 whole entry, looked up): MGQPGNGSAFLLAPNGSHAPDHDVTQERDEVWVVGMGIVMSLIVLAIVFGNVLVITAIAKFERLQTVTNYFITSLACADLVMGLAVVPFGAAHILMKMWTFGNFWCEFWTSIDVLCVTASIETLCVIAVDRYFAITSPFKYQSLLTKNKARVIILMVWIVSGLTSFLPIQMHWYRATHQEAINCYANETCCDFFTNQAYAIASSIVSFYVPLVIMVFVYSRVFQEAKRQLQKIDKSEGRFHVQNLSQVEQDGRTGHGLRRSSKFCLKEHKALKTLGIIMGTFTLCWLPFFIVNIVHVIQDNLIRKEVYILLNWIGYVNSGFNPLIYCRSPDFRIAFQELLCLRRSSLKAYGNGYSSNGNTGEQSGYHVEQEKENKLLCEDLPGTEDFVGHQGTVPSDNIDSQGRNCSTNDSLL
Method in brief: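 Assay format: CHO-ADRB2 cells, 18-20hr seeding at 37C/5% CO2, then compound plus 1nM isoproterenol agonist mix for 0.5hr RT. Homogeneous time-resolved fluorescence cAMP detection after 1hr, expressed as 665/615 nm ratio.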

[17] = biological target: Beta-2 adrenergic receptor (Homo sapiens) (UniProt P07550); assay: Adrenergic beta2 receptor (ADRB2) small molecule agonists, cell-based qHTS assay (AID 1963593);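 also: CHO cells stably overexpressing human ADRB2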
Method in brief: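 CHO cells stably over-expressing ADRB2 were plated overnight at 37C, then dosed with compounds plus a stimulation mix containing 100uM IBMX and 25uM Ro-20-1724 for 0.5hr at room temperature. cAMP was measured by HTRF competition, 1hr.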

[18] = biological target: D(2) dopamine receptor (Homo sapiens) (UniProt P14416); assay: Dopamine D2 receptor (DRD2) small molecule agonists, cell-based qHTS assay (AID 1963594); also: nearly all actives have a fitted effect of over 35% in size
Chain of D(2) dopamine receptor (Homo sapiens) (P14416 whole entry, looked up): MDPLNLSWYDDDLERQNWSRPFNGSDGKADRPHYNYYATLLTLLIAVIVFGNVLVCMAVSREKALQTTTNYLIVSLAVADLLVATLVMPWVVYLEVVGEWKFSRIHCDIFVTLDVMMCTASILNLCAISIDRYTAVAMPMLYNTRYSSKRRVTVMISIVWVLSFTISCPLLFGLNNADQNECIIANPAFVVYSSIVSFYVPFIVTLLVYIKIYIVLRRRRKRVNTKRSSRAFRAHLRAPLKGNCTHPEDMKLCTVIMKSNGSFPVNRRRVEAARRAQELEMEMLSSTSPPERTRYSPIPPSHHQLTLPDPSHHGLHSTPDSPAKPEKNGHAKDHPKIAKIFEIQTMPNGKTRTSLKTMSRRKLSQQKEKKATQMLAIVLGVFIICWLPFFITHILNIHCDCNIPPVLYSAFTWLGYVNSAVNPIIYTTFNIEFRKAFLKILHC
Method in brief: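 HEK293 cells stably expressing human DRD2, pre-treated with PDE inhibitor Ro20-1724 (0.1 mM final) and compound 10 min at room temperature, then stimulated with NKH477 (200nM […]) for 30 min. cAMP read by HTRF (665/620 nm).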

[19] = biological target: D(2) dopamine receptor (Homo sapiens) (UniProt P14416); assay: Dopamine D2 receptor (DRD2) small molecule antagonists, cell-based qHTS assay (AID 1963595; active = well fitted inhibition curve with a large enough effect in the signal ratio in the repeat runs, with a control signal flat; the % refers to the signal ratio)
Method in brief: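 Cells were plated and grown for 24 h at 37 °C. Ro20-1724 (0.1 mM final) went in first, then compound for 10 min. NKH477 (200 nM) with quinpirole (12 nM) followed for 30 min at RT, then HTRF detection reagents for 1 h.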

Measured: Potency

N#C[C@@H]1C[C@@H]2C[C@@H]2N1C(=O)[C@@H](N)C12CC3CC(CC(O)(C3)C1)C2
inactive: [1] | [2] | [3] | [4] | [5] | [6] | [7] | [8] | [9] | [10] | [11] | [12] | [13] | [14] | [15] | [16] | [17] | [18] | [19]

CC(=O)CC(=O)Nc1ccc2[nH]c(=O)[nH]c2c1
inactive: [1] | [2] | [3] | [4] | [5] | [6] | [7] | [8] | [9] | [10] | [11] | [12] | [13] | [14] | [15] | [16] | [17] | [18] | [19]

NC(=O)Cc1cccc(C(=O)c2ccccc2)c1N
inactive: [1] | [2] | [3] | [4] | [5] | [6] | [7] | [8] | [9] | [10] | [11] | [12] | [13] | [14] | [15] | [16] | [18] | [19]

CC1=CC[C@@H](C(C)(C)O)CC1
inactive: [1] | [2] | [3] | [4] | [5] | [6] | [7] | [8] | [9] | [10] | [11] | [12] | [13] | [14] | [15] | [16] | [17] | [18] | [19]

CC1=NN(c2ccc(S(=O)(=O)O)cc2)C(=O)C1
inactive: [1] | [2] | [3] | [4] | [5] | [6] | [7] | [8] | [9] | [10] | [11] | [12] | [13] | [14] | [15] | [16] | [17] | [18] | [19]

Cc1cc(N)no1
inactive: [1] | [2] | [3] | [4] | [5] | [6] | [7] | [8] | [9] | [10] | [12] | [13] | [14] | [15] | [18] | [19]

Oc1c(Cl)ccc(Cl)c1Cl
inactive: [1] | [2] | [3] | [4] | [5] | [6] | [7] | [8] | [9] | [10] | [11] | [12] | [13] | [14] | [15] | [16] | [18] | [19]

O=S(O)CO
inactive: [1] | [2] | [3] | [4] | [5] | [6] | [7] | [8] | [9] | [10] | [11] | [12] | [13] | [14] | [15] | [17] | [18] | [19]

C=CC(=O)OCCOC(=O)C=C
inactive: [1] | [2] | [3] | [4] | [5] | [6] | [7] | [8] | [9] | [10] | [11] | [12] | [13] | [14] | [15] | [16] | [17] | [19]

CC1(C)O[C@H]2CC(=O)OC[C@]23[C@H]2CC[C@@]4(C)[C@H](c5ccoc5)OC(=O)[C@H]5O[C@]54[C@]2(C)C(=O)C[C@@H]13
inactive: [1] | [2] | [3] | [4] | [5] | [6] | [7] | [8] | [9] | [10] | [11] | [12] | [13] | [14] | [15] | [16] | [18] | [19]

FC(F)(F)/C(=N\OCC1OCCO1)c1ccc(Cl)cc1
inactive: [1] | [2] | [3] | [4] | [5] | [6] | [7] | [8] | [9] | [10] | [11] | [12] | [13] | [14] | [15] | [16] | [18] | [19]

c1ccc2c(c1)Oc1ccccc1S2
inactive: [1] | [2] | [3] | [4] | [5] | [6] | [7] | [8] | [9] | [11] | [12] | [13] | [14] | [15] | [16] | [17] | [18] | [19]

CCC(CO)CO
inactive: [1] | [2] | [3] | [4] | [5] | [6] | [7] | [8] | [9] | [10] | [11] | [12] | [13] | [14] | [15] | [16] | [18] | [19]

CCOC(=O)c1cccc(N)c1
inactive: [1] | [2] | [3] | [4] | [5] | [6] | [7] | [8] | [9] | [10] | [11] | [12] | [13] | [14] | [16] | [17] | [19]

c1ccc(CCCc2ccncc2)cc1
inactive: [1] | [2] | [3] | [4] | [5] | [6] | [7] | [8] | [9] | [10] | [11] | [12] | [13] | [14] | [15] | [16] | [18] | [19]

CC(C)CCCCCOC(=O)CCS
inactive: [1] | [2] | [3] | [4] | [5] | [6] | [7] | [9] | [10] | [12] | [13] | [14] | [15] | [16] | [17] | [18]

O=C1OCCO1
inactive: [1] | [2] | [3] | [4] | [5] | [6] | [7] | [8] | [9] | [10] | [11] | [12] | [13] | [14] | [15] | [16] | [18] | [19]

COC(=O)c1ccc([N+](=O)[O-])cc1
inactive: [1] | [2] | [3] | [4] | [5] | [6] | [7] | [8] | [10] | [11] | [12] | [13] | [14] | [15] | [16] | [17] | [19]

Cc1cccc(N(C)C(=S)Oc2ccc3ccccc3c2)c1
inactive: [1] | [2] | [3] | [4] | [5] | [6] | [7] | [8] | [9] | [14] | [15] | [16] | [18] | [19]

CC(=O)NCCO
inactive: [1] | [2] | [3] | [4] | [5] | [6] | [7] | [8] | [9] | [10] | [11] | [12] | [13] | [14] | [15] | [16] | [17] | [18] | [19]
